Screening data deposited in PubChem BioAssay by several laboratories.
EWS-Fli block: EWS/Fli-driven NR0B1 reporter inhibitors, primary screen, A673 cells, NR0B1 luciferase, luminescence, MLPCN library | inhibition, % at 12.6 µM | viability-normalised | hit rate 0.67% among 350,000;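 active means mean inhibition of at least 50% after viability correction, with every replicate also passing that limit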;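 further: firefly luciferase signal divided by Alamar Blue viability fluorescence both relative to DMSO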
PAX8 reporter: inhibitors of PAX8-driven TPO luciferase reporter, primary screen, RMG-I cells, single concentration; SteadyGlo, 24 h; inhibition, % at 12.6 µM; hit rate 1.2% among 360,000;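 active means mean replicate inhibition at least 60% with every replicate also reaching 60%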;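 further: luciferase light reporting Pax8 driven TPO promoter activity; plate controls were median of neutral control wells for no effect and mitoxantrone controls for full effect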
LMP1 NFkB inh: EBV LMP1-driven NF-kappaB luciferase reporter inhibitors, primary screen, cell-based, luminescence, single point | inhibition, % at 12.5 µM | LMP1-induced NF-kappaB luciferase reporter cells | AID 504558, 2011 | hit rate 0.69% among 350,000; in the data active means inhibition above about 41%;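 further: 0% = neutral control wells and 100% = reference inhibitor control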
TWEAK Fn14 block: inhibitors of TWEAK-Fn14 signaling, primary screen, luciferase reporter cells, uHTS; inhibition, % at 10 µM; TWEAK-stimulated Fn14 reporter cells, luciferase luminescence, 8 h; AID 1159606, 2016; hit rate 2% among 360,000; in the data active means inhibition above about 50%
TROY NFkB inh: inhibitors of TROY-driven NF-kB signaling, primary screen, Q293 LMP1-TROYcd cells, NF-kB luciferase, uHTS. Q293 LMP1-TROYcd NF-kB luciferase reporter, 4 h. AID 1347056, 2019. inhibition, % at 10 µM. hit rate 0.98% among 360,000;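 active means compounds whose plate-normalised and pattern-corrected inhibition of the luciferase reporter signal at the single screening dose is 50% or more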
LGR2 antag: inhibitors of bursicon-induced LGR2 CRE-luciferase signal, primary screen, cell-based, HEK293, CRE-luciferase reporter, bursicon stimulation; bursicon-stimulated, 4 h; inhibition, % at 9.99 µM; hit rate 0.35% among 380,000; AID 720647, 2013;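 active means drop in luminescence signal, shown as inhibition above about 50% in the replicate tests, limit read from the data, passing the limit was not always enough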;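 further: agonist challenge used bursicon conditioned medium at about half maximal strength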
The depositor's hits bear a star; ? = inconclusive; · = not tested or not shown; ! = not confirmed by another sample. Hits are enriched below; roughly 3.2% of the tested compounds scored in any of these assays.

SMILES | EWS-Fli block | PAX8 reporter | LMP1 NFkB inh | TWEAK Fn14 block | TROY NFkB inh | LGR2 antag
O=C1CSC(=NC(=O)c2ccccc2)N1 | 8 | · | -3 | 69* | -3 | 21
Cc1cccnc1CCNC(=O)c1ccc(OC2CCN(Cc3ccccn3)CC2)cc1 | 0 | -19 | 17 | 55* | 50 | -20
CCOC(=O)c1cc2c(=Cc3ccc(N(C)C)cc3)c3ccccc3n2[n+]1C | 1 | 20 | 10 | 7 | 27 | 12
C[C@@H]1CCCCO[C@H](CN(C)S(=O)(=O)c2ccc(Cl)cc2)[C@H](C)CN([C@@H](C)CO)C(=O)c2cc(N(C)C)ccc2O1 | -1 | 77* | · | · | · | -9
CCOC(=O)c1c2c(n(Cc3ccccc3)c1C)C(=O)C(=O)c1ccccc1-2 | 69* | 125* | 14 | 104* | 65* | 104*
Cc1nn(-c2ccccc2)c(C)c1NC(=O)COc1ccc(Br)cc1Cl | · | 6 | 2 | 78* | 46 | -21
COc1cccc(/C=N/Nc2ncnc(N)c2[N+](=O)[O-])c1OC | · | · | ? | 84* | 43 | ·
C[C@H]1CN([C@@H](C)CO)C(=O)c2cc(C#Cc3cccnc3)cnc2O[C@@H]1CN(C)C(=O)CN(C)C | 1 | -22 | · | · | · | 2
COc1ccc(NC(=O)c2ccc(-c3ccccc3)cc2)cc1S(=O)(=O)N1CCOCC1 | 11 | 41 | 51* | 3 | 37 | 15
Cc1ccc2cccc(NS(=O)(=O)c3ccccc3)c2n1 | -32 | 96* | · | · | · | 15
CN(C)/C=N/C(=S)Nc1ccc(F)cc1 | · | · | -1 | 88* | · | ·
COc1cccc(CN(C)C(=O)c2ccc(S(=O)(=O)Nc3ccccc3F)cc2)c1OC | 0 | 8 | 4 | -22 | -11 | 16
C[C@@H]1CN([C@H](C)CO)C(=O)c2ccccc2-c2ccccc2CO[C@@H]1CN(C)C(=O)Nc1ccnc(N2CCOCC2)c1 | 1 | -39 | · | · | · | 1
C[C@@H]1CCCCO[C@H](CN(C)C(=O)Nc2ccccc2)[C@H](C)CN([C@@H](C)CO)C(=O)c2cc(NS(=O)(=O)c3ccccc3)ccc2O1 | 28 | 13 | · | · | · | -4
COc1ccc(-n2c(-c3ccc(Br)cc3)c[n+]3c2SC(C)C3)cc1 (stereo not drawn) | 25 | 74* | 4 | 8 | 23 | 2
C[C@H](CO)N1C[C@H](C)[C@@H](CN(C)Cc2ccc(C(=O)Nc3ccccc3N)cc2)Oc2ccc(N(C)C)cc2C1=O | ? | 29 | · | · | · | 16
C[C@@H]1CN([C@H](C)CO)C(=O)c2cc(NC(=O)Nc3ccc(F)cc3)ccc2O[C@@H](C)CCCCO[C@H]1CN(C)C(=O)NC1CCCCC1 | 14 | 84* | · | · | · | 1
C[C@H](CO)N1C[C@H](C)[C@@H](CN(C)Cc2ccc(Cl)c(Cl)c2)OCCCC[C@H](C)Oc2ccc(NC(=O)Nc3ccccc3)cc2C1=O | 9 | 87* | · | · | · | -19
O=C(Nc1nnc(N2CCCCCC2)s1)c1cc(-c2ccc(Br)cc2)on1 | -11 | -18 | 86* | 2 | 3 | ·
CN(C)CCCNS(=O)(=O)c1ccc(N2CCN(Cc3ccc4c(c3)OCO4)CC2)c([N+](=O)[O-])c1 | 52* | 5 | 0 | 35 | 27 | 5
CO[C@@H](CN(C)C(=O)c1ccccc1F)[C@@H](C)CN([C@H](C)CO)S(=O)(=O)c1ccccc1 | 1 | · | · | · | · | 0
O=C(N/N=C/c1cc(Cl)ccc1O)C(=O)Nc1ccccc1OC(F)(F)C(F)F | -9 | 70* | 17 | 31 | 25 | 24
Cn1c(/C=C/c2ccc([N+](=O)[O-])o2)nc2ccccc2c1=O | · | · | 88* | 28 | -3 | ·
COC1(OC)N=C(N)C2(C#N)C(c3ccccc3)NC(C)=CC12C#N (stereo not drawn) | · | · | -8 | 14 | -7 | ·
C=C(C)COc1ccc(-c2[nH]ncc2-c2ccc(OC)cc2)c(O)c1 | 0 | -17 | 13 | 55* | 42 | 1
Cc1nc2c(C)c(C)c(C)c(C)c2nc1C | -4 | 12 | · | -2 | -5 | -1
O=C(NC1CCC1)[C@H]1[C@H](CO)[C@H]2Cn3c(cccc3=O)[C@@H]1N2CC1CCCC1 | 0 | · | · | · | · | 17
